This is an account of results in PubChem BioAssay (NCI).

The panel holds about 83,000 compounds, 20% with a hit somewhere; the sample as a whole holds those more often.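 Activity criterion: percent growth below 10, measured after cells in 96-well plates were exposed to a single compound concentration for 48 hours.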 A number with no mark means an inactive call. Calls of active or inactive are those of the source.

This test deals with HL-60(TB) leukemia. The experiment in a line: NCI-60 one-dose screen, 48 h (100 = growth as untreated, 0 = no growth, -100 = all killed). As to conditions: 10 µM unless noted.
Regarding `N#Cc1c(NC(=O)c2ccc(C(O)(C(F)(F)F)C(F)(F)F)cc2)sc2c1CCC(=O)C2`, the growth is -23.4% (active). For the molecule `O=C1NC(=NC23CC4CC(CC(C4)C2)C3)N/C1=C\c1ccc2ncccc2c1`, the growth was -11.2% (active). As to `CCOc1ccc(/C=N/NC(=O)Cn2nc(Cc3ccc(OC)cc3)c3onc(C)c3c2=O)cc1`, the growth was 57.5%.

With `CCCSc1nc(NCCc2c[nH]c3ccccc23)c(C#N)c(-c2ccc(OC)cc2)n1`, the growth was 40.7%. As to `Cc1cc(C)cc(C(=O)Nc2cccc(-c3cn(-c4ccc(S(N)(=O)=O)cc4)nn3)c2)c1`, the growth was 75.8%.

Consider `O=C(N=Nc1c(O)[nH]c2ccc(Cl)cc12)c1ccc2nc(-c3ccccc3)[nH]c2c1`, for which the growth was 72.5%. For `O=C(CSc1nc2sc3c(c2c(=O)n1-c1ccc(Cl)cc1)CCCC3)NNC(=O)c1ccc(F)cc1`, the growth is 109%. As to `Cc1ccn2c(C(=O)c3ccc(Br)cc3)cc(-c3cc(-c4ccc(N(C)C)cc4)c(C#N)c(N)n3)c2c1`, the growth was 89.5%.

As for `Clc1ccc(Nc2nnc(-c3c[nH]c4ccccc34)o2)cc1`, the growth was 43.4%. With `CC(=O)OC[C@@]1(C)C2CC[C@]3(C)C(CC=C4C5CC(C)(C)CC[C@]5(C(=O)Nc5cccc(C)c5)CC[C@]43C)[C@@]2(C)C[C@@H](OC(C)=O)[C@@H]1OC(C)=O` (stereo partly specified) the figure was 29.4%; with `COc1ccc(/C=C/c2n(Cc3ccc4ccccc4c3)c3ccccc3[n+]2Cc2ccc3ccccc3c2)cc1`, -5.59% (active). With `CCCCCCCCc1ccc(C(=O)Nc2cccc(O)c2)cc1` the figure was 56.5%. With `O=C(Cn1nc(-c2ccccc2)ccc1=O)NNC(=S)NC1CCCCC1`, the growth is 94.8%. `COc1ccc(Nc2nnc(-c3c[nH]c4ccccc34)o2)cc1`: the growth is 29.8%. Regarding `Cc1ccc(-c2nc(Nc3ccccc3C(=O)O)c3ccccc3n2)cc1`, the growth is 17.8%. As for `COc1ccc(-c2nc3ccc(-c4nnc(SCc5ccccc5)o4)cc3[nH]2)cc1`, the growth is 16.3%. In the case of `N#Cc1ccc(C(=O)Nn2c(N)cc3ccccc3c2=O)cc1`, the growth is 98.5%.

Consider `C=CC(=O)Nc1ccc(C)c(Oc2ccc(Cl)cc2)c1`, for which the growth was 54%. On to `CCOc1ccc(/C=N/NC(=O)Cn2nc(Cc3ccccc3)c3onc(C)c3c2=O)cc1`, for which the growth was 89.7%.

With `Cc1ccc(-c2cc(-c3cc4ccccc4nc3Cl)[nH]c(=S)n2)cc1`, the growth is 11.6%. Consider `CC1=C(C(=O)c2ccccc2)C(c2cccc3ccccc23)n2c(nc3ccccc32)N1` (stereo unspecified), for which the growth is 58.6%.

Consider `O=C(Nc1cccc([N+](=O)[O-])c1)Nc1cccc([N+](=O)[O-])c1`, for which the growth was 92.4%. With `FC(F)(F)c1cc2c(Cl)ncnc2n1CCN1CCCCC1`, the growth was -13.5% (active).

Turning to `CN(C)c1nc(NCCNS(=O)(=O)c2ccc(C(=O)/C=C/c3ccccc3)cc2)nc(N2CCOCC2)n1`, the growth is 33%.

For the molecule `CN1CCc2c(sc3ncnc(N/N=C/c4cn(-c5ccccc5)nc4-c4ccc(Cl)cc4)c23)C1`, the growth is -12.4% (active). As to `C[C@@H]1[C@H]2C[C@@H](C[C@H]1NCc1nc3ccccc3n1C1CCCCCC1)C2(C)C`, the growth was 15%.

Take `COc1ccc(NC2=C(I)C(=O)C(C)=C(C)C2=O)cc1`: the growth was -35.7% (active). Regarding `N#C/C(=C\c1ccc(N(c2ccccc2)c2ccccc2)cc1)C(N)=O`, the growth is 68.7%. For `CC(C)(C)OC(=O)/C=C/c1cccc2c1C(=O)NC(C)(c1cc3cc(Cl)ccc3oc1=O)N2` (stereo unspecified), the growth was -6.16% (active). With `Cc1ccc2nc(-c3ccc(-c4nnc(SCC(=O)Nc5ccc(Cl)cc5)o4)cc3)[nH]c2c1`, the growth was 53.8%. With `COc1cc2c(c(OC)c1OC)C(=O)CC(c1cccc(NC(=O)c3cccc(N)c3)c1)O2` (stereo unspecified) the figure was 86.4%; with `COc1cc2cc(C(=O)N3C[C@@H](CCl)c4c3cc(OC(=O)N(CCC(=O)N3CCN(C)CC3)[C@H]3CCSSC3)c3ccccc43)[nH]c2c(OC)c1OC`, -34.5% (active); with `COc1cc2c(c(OC)c1OC)C(=O)CC(c1cccc(NC(=O)c3cc(NC(=O)[C@H](CO)NC(=O)OC(C)(C)C)ccc3Cl)c1)O2` (stereo partly specified), 36.6%. With `c1n[nH]cc1-c1nc2ccc3cn[nH]c3c2c2c1CCCC2` the figure was 94.4%; with `CC1=C(C(=O)OC(C)C)C(c2ccc(O)cc2)NC(=O)N1` (stereo unspecified), 90.2%. As for `N#Cc1ccc(-c2nn(-c3ccc(C(=O)O)cc3)cc2CNc2cc(Cl)cc(Cl)c2)cc1`, the growth was 29.5%.
